Results published in PubChem BioAssay (NCI).
Compounds without any hit were thinned out: in the full panel of roughly 79,000, 15% have a hit. Active and inactive are the calls of the source. Cut-off read from the data, not from the text of the source: active = growth inhibition above about 70%; inactive = the rest.

Assays:
[1] = NCI Yeast Anticancer Drug Screen. Data for the mec2-1 strain (AID 157); details: S. cerevisiae mec2-1 strain, active compounds read high
Procedure, shortened: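 mec2-1 yeast strain, carrying an alteration in DNA damage repair or cell cycle control, was exposed to compounds; growth inhibition was measured relative to vehicle-treated controls.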

[2] = NCI Yeast Anticancer Drug Screen. Data for the rad14 strain (AID 159);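 note: 0% = growth of vehicle-treated control cultures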; details: S. cerevisiae rad14 strain growth inhibition, active compounds read high
Procedure, shortened: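 Yeast cells carrying a defined DNA-repair defect were exposed to compounds, and growth inhibition was calculated relative to vehicle-treated control cultures.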

[3] = NCI Yeast Anticancer Drug Screen. Data for the sgs1 mgt1 strain (AID 161);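 note: 0% = growth of cultures given vehicle only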; details: S. cerevisiae sgs1 mgt1 strain, active compounds read high
Procedure, shortened: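 Percent growth inhibition was derived by comparing compound-exposed mutant yeast with vehicle-exposed cultures. The strain carries alterations in DNA damage repair.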

[4] = NCI Yeast Anticancer Drug Screen. Data for the CLN2oe strain (AID 163);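 note: 0% = growth of vehicle-only control cultures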; details: S. cerevisiae CLN2oe strain, active compounds read high
Procedure, shortened: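 Yeast cells carrying a defined cell-cycle control alteration were exposed to test compounds. Growth inhibition was scored against vehicle-treated control cultures.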

[5] = NCI Yeast Anticancer Drug Screen. Data for the bub3 strain (AID 167); details: S. cerevisiae bub3 mutant strain, active compounds read high
Procedure, shortened: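 Compounds were applied to a genetically altered yeast strain carrying a cell-cycle control defect. Growth inhibition was scored against vehicle-treated controls.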

[6] = NCI Yeast Anticancer Drug Screen. Data for the wt2 strain (AID 169);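 note: 0% = growth of vehicle-treated yeast cultures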; details: S. cerevisiae wt2 strain growth inhibition, active compounds read high
Procedure, shortened: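 Yeast cells were exposed to test compounds, and growth inhibition was measured relative to vehicle-treated controls.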

[7] = NCI Yeast Anticancer Drug Screen. Data for the mlh1 strain (AID 171);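 note: 0% = growth of vehicle-treated control cultures of the same strain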; details: S. cerevisiae mlh1 strain growth inhibition, active compounds read high
Procedure, shortened: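 Yeast carrying a defined genetic alteration in DNA damage repair or cell cycle control were exposed to test compounds. Growth inhibition was measured relative to vehicle-treated controls.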

[8] = NCI Yeast Anticancer Drug Screen. Data for the sgs1 strain (AID 173);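 note: 0% = growth of vehicle-only control cultures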; details: S. cerevisiae sgs1 mutant, active compounds read high
Procedure, shortened: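 Yeast mutant strains carrying defined defects in DNA damage repair or cell cycle control were exposed to test compounds. Growth inhibition was scored against vehicle-treated controls.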

[9] = NCI Yeast Anticancer Drug Screen. Data for the mlh1 rad18 strain (AID 175); details: S. cerevisiae mlh1 rad18 strain growth inhibition, active compounds read high
Procedure, shortened: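 Growth inhibition of the yeast strain was measured after compound exposure and expressed relative to vehicle-treated controls. The strain carries defined defects in DNA damage repair.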

[10] = NCI Yeast Anticancer Drug Screen. Data for the rad18 strain (AID 177); details: S. cerevisiae rad18 mutant growth inhibition, active compounds read high
Procedure, shortened: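 Yeast carrying a defined DNA damage repair alteration were exposed to compounds. Growth inhibition was expressed relative to vehicle-treated controls.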

[11] = NCI Yeast Anticancer Drug Screen. Data for the rad52 strain (AID 147);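 note: 0% = growth of vehicle-treated control cultures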; details: S. cerevisiae rad52 mutant growth inhibition, active compounds read high
Procedure, shortened: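 Yeast strain carrying a DNA damage repair alteration was exposed to test compounds. Growth inhibition was measured relative to vehicle-treated controls.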

[12] = NCI Yeast Anticancer Drug Screen. Data for the wt1 strain (AID 149);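 note: 0% = growth of vehicle-treated wt1 cultures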; details: S. cerevisiae wt1 strain (SPY 50644) growth inhibition, active compounds read high
Procedure, shortened: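 Yeast wt1 strain exposed to compounds; growth inhibition measured relative to vehicle-treated controls.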

[13] = NCI Yeast Anticancer Drug Screen. Data for the rad50EPP+ strain (AID 151);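 note: 0% = growth of vehicle-treated control cultures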; details: S. cerevisiae rad50 mutant strain, active compounds read high
Procedure, shortened: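 Yeast strain carrying rad50 alteration (rad50EPP+) exposed to compounds; growth inhibition measured relative to vehicle-treated controls.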

[14] = NCI Yeast Anticancer Drug Screen. Data for the mgt1 strain (AID 153); details: S. cerevisiae mgt1 mutant growth inhibition, active compounds read high
Procedure, shortened: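 Yeast mgt1 strain (DNA repair/cell-cycle alteration panel) exposed to compounds; growth inhibition measured relative to vehicle-treated controls.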

[15] = NCI Yeast Anticancer Drug Screen. Data for the rad50 strain (AID 155);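 note: 0% = growth of vehicle-only cultures of the same strain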; details: S. cerevisiae rad50 strain growth inhibition, active compounds read high
Procedure, shortened: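 Yeast carrying a defined DNA repair defect were exposed to test compounds, and growth was compared with vehicle-treated controls to give percent inhibition.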

[16] = NCI Yeast Anticancer Drug Screen. Data for the cln2 rad14 strain (AID 165);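 note: 0% = growth equal to vehicle treated cultures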; details: S. cerevisiae cln2 rad14 strain, active compounds read high
Procedure, shortened: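 Yeast carrying cln2 and rad14 alterations (cell cycle control and DNA damage repair) were exposed to compounds. Growth inhibition was measured against vehicle-treated controls.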

[17] = at 5.0 µM (retest, dose inferred, filed as 0.5)
[18] = at 50.0 µM (retest, dose inferred, filed as 5.0)

Measured: growth inhibition

O=C1C(=O)c2ccccc2C(O)=C1C(C1=C(O)c2ccccc2C(=O)C1=O)c1ccc(Cl)cc1
active: [1]; at 50.0 µM 72.2% | [5]; at 50.0 µM 80% | [8]; at 11.0 µM 74% | [8]; at 33.0 µM 72% | [9]; at 50.0 µM 86.2% | [10]; at 11.0 µM 70%
inactive: [1]; [17] -5% | [1]; at 11.0 µM 60% | [1]; at 33.0 µM 63% | [1]; [18] -6% | [1]; at 100.0 µM 65% | [2]; at 1.2 µM 5% | [2]; at 3.7 µM -6% | [2]; at 11.0 µM 28% | [2]; at 33.0 µM 32% | [2]; at 100.0 µM 15% | [3]; [17] -2% | [3]; [18] 21% | [3]; at 50.0 µM 60.1% | [4]; at 1.2 µM 3% | [4]; at 3.7 µM 12% | [4]; at 11.0 µM 60% | [4]; at 33.0 µM 66% | [4]; at 100.0 µM 63% | [5]; at 1.2 µM -1% | [5]; at 3.7 µM 5% | [5]; [17] -3% | [5]; at 11.0 µM 55% | [5]; at 33.0 µM 66% | [5]; [18] 34% | [5]; at 100.0 µM 50% | [6]; at 1.2 µM 4% | [6]; at 3.7 µM 15% | [6]; at 11.0 µM 50% | [6]; at 33.0 µM 54% | [6]; at 100.0 µM 46% | [7]; at 1.2 µM 6% | [7]; at 3.7 µM 13% | [7]; at 11.0 µM 58% | [7]; at 33.0 µM 62% | [7]; at 100.0 µM 56% | [8]; at 1.2 µM 16% | [8]; at 3.7 µM 39% | [8]; at 100.0 µM 63% | [9]; [17] -5% | [9]; [18] 42% | [10]; at 1.2 µM 23% | [10]; at 3.7 µM 38% | [10]; at 33.0 µM 64% | [10]; at 100.0 µM 49%

O=C(O)CCCC1CCCc2c1ccc1ccccc21 (stereo not given)
active: [11]; at 33.0 µM 74% | [11]; at 100.0 µM 99% | [12]; at 100.0 µM 99% | [13]; at 100.0 µM 81% | [14]; at 100.0 µM 99% | [15]; [18] 89% | [15]; at 50.0 µM 88% | [15]; at 100.0 µM 99% | [1]; [18] 95% | [1]; at 50.0 µM 83.6% | [1]; at 100.0 µM 99% | [2]; at 100.0 µM 99% | [4]; at 33.0 µM 74% | [4]; at 100.0 µM 99% | [16]; [18] 96% | [16]; at 50.0 µM 90.2% | [5]; [18] 85% | [5]; at 50.0 µM 89% | [5]; at 100.0 µM 99% | [6]; at 100.0 µM 99% | [7]; at 100.0 µM 99% | [8]; at 100.0 µM 99% | [9]; [18] 91% | [9]; at 50.0 µM 91.2% | [10]; at 100.0 µM 98%
inactive: [11]; at 1.2 µM -2% | [11]; at 3.7 µM 1% | [11]; at 11.0 µM 11% | [12]; at 1.2 µM -3% | [12]; at 3.7 µM 2% | [12]; at 11.0 µM 2% | [12]; at 33.0 µM 38% | [13]; at 1.2 µM 3% | [13]; at 3.7 µM 8% | [13]; at 11.0 µM 29% | [13]; at 33.0 µM 59% | [14]; at 1.2 µM -4% | [14]; at 3.7 µM -3% | [14]; at 11.0 µM 4% | [14]; at 33.0 µM 59% | [15]; at 1.2 µM -2% | [15]; at 3.7 µM 0% | [15]; [17] 6% | [15]; at 11.0 µM 8% | [15]; at 33.0 µM 58% | [1]; at 1.2 µM -2% | [1]; at 3.7 µM -4% | [1]; [17] 10% | [1]; at 11.0 µM 4% | [1]; at 33.0 µM 47% | [2]; at 1.2 µM 3% | [2]; at 3.7 µM 7% | [2]; at 11.0 µM 13% | [2]; at 33.0 µM 51% | [4]; at 1.2 µM 1% | [4]; at 3.7 µM -4% | [4]; at 11.0 µM 13% | [16]; [17] 5% | [5]; at 1.2 µM -4% | [5]; at 3.7 µM -6% | [5]; [17] 2% | [5]; at 11.0 µM 6% | [5]; at 33.0 µM 61% | [6]; at 1.2 µM -1% | [6]; at 3.7 µM 1% | [6]; at 11.0 µM 7% | [6]; at 33.0 µM 57% | [7]; at 1.2 µM -3% | [7]; at 3.7 µM -1% | [7]; at 11.0 µM 4% | [7]; at 33.0 µM 60% | [8]; at 1.2 µM -1% | [8]; at 3.7 µM -2% | [8]; at 11.0 µM 6% | [8]; at 33.0 µM 64% | [9]; [17] 4% | [10]; at 1.2 µM -2% | [10]; at 3.7 µM -2% | [10]; at 11.0 µM 2% | [10]; at 33.0 µM 58%
